# From PubChem BioAssay
# Inconclusive results are not listed. Active and inactive are the calls of the source. Rule as the data show it: active = fluorescence slope change above about 50%; inconclusive = mostly about 31% to 49%; inactive = weaker than that.
# Target: ATP-dependent translocase ABCB1 (Homo sapiens) (UniProt P08183)
# Test: MDR1 (ABCB1) efflux transporter inhibition, cell-based (AID 377)
# Conditions: MDR1-expressing cells, fluorescent substrate accumulation slope; active compounds read high; concentration not given here
# Chain of ATP-dependent translocase ABCB1 (Homo sapiens) (P08183 whole entry, looked up): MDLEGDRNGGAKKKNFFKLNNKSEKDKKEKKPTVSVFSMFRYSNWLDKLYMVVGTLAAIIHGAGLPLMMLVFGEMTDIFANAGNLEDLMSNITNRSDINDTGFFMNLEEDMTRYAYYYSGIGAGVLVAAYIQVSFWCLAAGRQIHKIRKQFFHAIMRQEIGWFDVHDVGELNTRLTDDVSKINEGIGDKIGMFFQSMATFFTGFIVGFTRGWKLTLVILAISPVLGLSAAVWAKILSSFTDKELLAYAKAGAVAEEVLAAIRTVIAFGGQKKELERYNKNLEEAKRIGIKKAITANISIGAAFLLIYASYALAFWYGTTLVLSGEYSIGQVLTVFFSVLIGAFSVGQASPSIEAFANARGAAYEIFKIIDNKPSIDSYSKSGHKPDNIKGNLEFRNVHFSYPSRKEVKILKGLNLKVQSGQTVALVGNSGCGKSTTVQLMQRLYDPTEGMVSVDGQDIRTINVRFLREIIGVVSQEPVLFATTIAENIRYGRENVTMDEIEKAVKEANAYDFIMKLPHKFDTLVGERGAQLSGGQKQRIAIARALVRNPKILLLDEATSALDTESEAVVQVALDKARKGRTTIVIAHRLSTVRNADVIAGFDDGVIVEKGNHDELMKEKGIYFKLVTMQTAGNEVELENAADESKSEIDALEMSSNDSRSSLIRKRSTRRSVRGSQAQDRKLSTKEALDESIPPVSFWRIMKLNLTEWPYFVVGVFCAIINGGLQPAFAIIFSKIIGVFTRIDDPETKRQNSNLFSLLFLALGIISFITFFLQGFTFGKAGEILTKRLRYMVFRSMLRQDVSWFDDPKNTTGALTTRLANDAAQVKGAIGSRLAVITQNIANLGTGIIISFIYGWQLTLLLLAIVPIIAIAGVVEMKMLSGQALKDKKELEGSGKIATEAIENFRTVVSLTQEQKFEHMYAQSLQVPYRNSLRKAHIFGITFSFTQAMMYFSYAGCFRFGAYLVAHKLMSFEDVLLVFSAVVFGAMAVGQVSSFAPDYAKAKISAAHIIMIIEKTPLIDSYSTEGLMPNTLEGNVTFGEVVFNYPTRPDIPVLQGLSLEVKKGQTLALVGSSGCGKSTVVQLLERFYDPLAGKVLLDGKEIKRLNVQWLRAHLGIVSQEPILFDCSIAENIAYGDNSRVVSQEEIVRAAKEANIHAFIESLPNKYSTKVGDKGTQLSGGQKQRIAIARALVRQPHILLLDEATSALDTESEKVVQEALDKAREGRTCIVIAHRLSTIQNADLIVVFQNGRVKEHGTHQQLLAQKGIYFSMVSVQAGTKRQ
structure (smiles),measurement,value
CO[C@H]1/C=C/O[C@@]2(C)Oc3c(C)c(O)c4c(O)c(c(/C=N/N5CCN(C)CC5)c(O)c4c3C2=O)NC(=O)/C(C)=C\C=C\[C@H](C)[C@H](O)[C@@H](C)[C@@H](O)[C@@H](C)[C@H](OC(C)=O)[C@@H]1C,fluorescence slope change,69.2% (active)
